The nature of test [1]: viability loss in pontine glioma line – cell-based, SU-DIPG-XIII, MIPE5.0, CellTiter-Glo, qHTS, dose response (AID 1347064; cut-off not given, nearly all actives have AC50 up to about 23 µM;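 as to AC50: cells exposed to compound for 48 hours before the viability read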). The note with it: CellTiter-Glo ATP luminescence. In general terms: In ATP-based viability assays light output follows the ATP content of the culture.
The nature of test [2]: viability loss in pontine glioma line – cell-based, SU-DIPG-XXV, MIPE5.0, CellTiter-Glo, qHTS, dose response (AID 1347065).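 Also: cells exposed to compound for 48 hours before ATP readout.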 The settings on record: CellTiter-Glo ATP luminescence.
Test [3] is described as follows: JHH-DIPG-1 glioma cell viability, MIPE5.0 library, CellTiter-Glo luminescence, qHTS (AID 1347067).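 Also: cells exposed to compound for 48 hours before readout.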 The settings on record: JHH-DIPG-1 glioma viability, CellTiter-Glo ATP luminescence.
Test [4] in a line: growth inhibition of DIPG cells – cell-based, MIPE5.0 library, qHTS (AID 1347068; cut-off not given, nearly all actives have IC50 up to about 30 µM;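 as to IC50: cells exposed to compound for 48 hours before viability readout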). The note with it: SU-DIPG-XXV viability. (In qHTS, concentration-response curves come from the screen itself.)

Inconclusive results are not listed. Calls of active or inactive are those of the source. Unless noted, the limit is not given here; nearly all actives have AC50 up to about 26 µM.

As a reminder, the AC50 is the midpoint of the concentration-response curve, whichever way the signal moves. As a reminder, the IC50 is the concentration at which inhibition is half-maximal.

Turning to `CC1(C(=O)O)CCC2(C)CCC3(C)C(=CC(=O)C4C5(C)CCC(OC6OC(C(=O)O)C(O)C(O)C6OC6OC(C(=O)O)C(O)C(O)C6O)C(C)(C)C5CCC43C)C2C1` (centres undefined), the compound was called inactive in test [1], in test [2], in test [3] and in test [4].

Regarding `NC(=O)c1cnc(N[C@@H]2CCCC[C@@H]2N)nc1Nc1cccc(-n2nccn2)c1`, the results for the AC50 in test [1], in test [2] and in test [3] were 7.42 µM (active), 5.25 µM (active) and 23.5 µM (active), respectively. Also, in test [4], the half-inhibitory concentration (IC50) was 18.6 µM (active).

In the case of `N#Cc1ccc(-c2c(-c3ncn[nH]3)sc(N3CCOCC3)c2C#N)c(F)c1`, the AC50 in test [1] is 5.9 µM (active); in test [2], 1.48 µM (active); in test [3], 10.5 µM (active). For the same compound, the IC50 in test [4] was 4.68 µM (active).

Turning to `O=C(Cc1cccc(OC(F)(F)F)c1)Nc1ccc(CCCCc2nnc(NC(=O)Cc3ccccn3)s2)nn1`, the figures for the AC50 in test [1], in test [2] and in test [3] were 13.2 µM (active), 14.8 µM (active) and 20.9 µM (active), respectively. Also, the compound was called inactive in test [4].

Regarding `CC(C)C(N)C(=O)OCC(CO)OCn1cnc2c(=O)[nH]c(N)nc21` (centres undefined), the compound was called inactive in test [1], in test [2], in test [3] and in test [4].

Regarding `CC1(C)CCC2(CC1)N[C@@H](C(=O)N[C@@H]1CC[C@@H](C(N)=O)OC1)[C@H](c1ccnc(Cl)c1F)[C@]21C(=O)Nc2cc(Cl)ccc21`, the concentration at half-maximal activity (AC50) is 16 µM (active) in test [1], 16 µM (active) in test [2] and 20.1 µM (active) in test [3]. Besides, the compound was called inactive in test [4].

For the compound `CN[C@@H](C)C(=O)N[C@H](C(=O)N1CCC[C@H]1C(=O)Nc1snnc1-c1ccccc1)C1CCCCC1`, the outcome in test [1], in test [2], in test [3] and in test [4] was inactive.

Regarding `c1ccc(CNCc2ccc(CN3CCCNCCNCCCNCC3)cc2)nc1`, the result in test [1], in test [2], in test [3] and in test [4] was inactive.

Consider `Cc1cc(O)c(-c2ccc([C@@H](C)CN(C)C)cc2)c2c1[nH]c(=O)c1sccc12`, for which the AC50 in test [1] is 0.417 µM (active); in test [2] it was 0.332 µM (active); in test [3], 0.417 µM (active). Also, the IC50 in test [4] is 0.332 µM (active).

For the compound `Cc1ccc(NC(=O)[C@H]2CCCN(C(=O)c3c(C)cccc3F)[C@H]2c2ccc(NC3CCCC3)cc2)cc1C(F)(F)F`, the compound was called inactive in test [1], in test [2], in test [3] and in test [4].

As to `CCCCOC(=O)NS(=O)(=O)c1sc(CC(C)C)cc1-c1ccc(Cn2ccnc2)cc1`, the call in test [1] and in test [4] was inactive. In addition, the AC50 in test [2] and in test [3] was 20.9 µM (active) each time.

On to `O=C(NC[C@H](O)CN1CCc2ccccc2C1)c1ccnc(NC2CCC2)c1`, for which the compound was classed as inactive in test [1], in test [2] and in test [4]. Besides, the AC50 in test [3] was 23.5 µM (active).

`O=C1OC(COc2ccccc2[N+](=O)[O-])CC1Cc1ccccc1` (centres undefined): the outcome in test [1], in test [2], in test [3] and in test [4] was inactive.

Take `COC1(c2sc3c(N4CCOCC4)nc(-c4cnc(N)nc4)nc3c2C)COC1`: the figures for the AC50 in test [1], in test [2] and in test [3] were 0.661 µM (active), 0.132 µM (active) and 0.525 µM (active), respectively. Besides, in test [4], the IC50 was 1.18 µM (active).

Take `COc1ccc(-n2cnc3cc(C(=O)N4CCCCC4)ccc32)cc1`: the compound was classed as inactive in test [1], in test [2], in test [3] and in test [4].

Take `NC(=S)N/N=C/c1ncccc1N`: the AC50 was 11.8 µM (active) in test [1], 16.6 µM (active) in test [2] and 14.8 µM (active) in test [3].

Take `COc1ncc(Nc2ncc([C@H](C)N3CCN(S(C)(=O)=O)CC3)cc2-c2nc(C)nc(N)n2)cc1F`: the AC50 is 0.525 µM (active) in test [1], 0.105 µM (active) in test [2] and 1.18 µM (active) in test [3].

Consider `CN(C)N(C)C(=O)[C@@]1(Cc2ccccc2)CCCN(C(=O)[C@@H](Cc2c[nH]c3ccccc23)NC(=O)C(C)(C)N)C1`, for which the result in test [1], in test [2], in test [3] and in test [4] was inactive.

Take `CC(C)n1c(=O)cc(N[C@@H](C)c2ccccc2)[nH]c1=O`: the results for the AC50 in test [1], in test [2] and in test [3] were 9.34 µM (active), 10.5 µM (active) and 14.8 µM (active), respectively. Besides, the call in test [4] was inactive.

As for `Cc1c(C(=O)N2CCOc3ccc(-c4ccc(N)nc4)cc3C2)ccc(S(C)(=O)=O)c1F`, the AC50 was 2.95 µM (active) in test [1] and 4.17 µM (active) in test [2].

`CCNCCc1ccc(CN(CC)c2cc(OC)ccc2[C@@H]2CCc3cc(O)ccc3C2)cc1`: the AC50 in test [1] is 7.42 µM (active); in test [2], 8.33 µM (active); in test [3] it was 5.25 µM (active). The IC50 in test [4] is 3.32 µM (active).

Turning to `CN(C)c1cc(NC(=O)CNC(C)(C)C)c(O)c2c1C[C@H]1C[C@H]3[C@H](N(C)C)C(=O)C(C(N)=O)=C(O)[C@]3(O)C(=O)C1=C2O`, the outcome in test [1], in test [2] and in test [3] was inactive.

Take `COCCCc1sc(-c2ccccc2)nc1C(=O)Nc1ccccc1-c1nc2cc(CN3CCCC3)cnc2s1`: the AC50 in test [1] is 9.1 µM (active); in test [2] it was 12.9 µM (active).

Regarding `CN1C(=O)N[C@H](Cc2c[nH]c3c(Cl)cccc23)C1=O`, the call in test [1], in test [2] and in test [3] was inactive.

With `Nc1nccc2c1ncn2[C@@H]1C=C(CO)[C@@H](O)[C@H]1O`, the compound was classed as inactive in test [1], in test [2], in test [3] and in test [4].

As to `O=C(NO)c1cnc(NC2(c3ccccc3)CC2)nc1`, the results for the half-maximal activity concentration (AC50) in test [1], in test [2] and in test [3] were 3.32 µM (active), 2.95 µM (active) and 2.95 µM (active), respectively.

For the compound `CCS(=O)(=O)N1CCN(c2ccc(Nc3ncc(C(N)=O)c(NC4CC4)n3)cc2)CC1`, the values for the AC50 in test [1], in test [2] and in test [3] were 16.6 µM (active), 11.8 µM (active) and 14.8 µM (active), respectively. In addition, the IC50 in test [4] is 23.5 µM (active).

The record behind these values is PubChem BioAssay.
